# About 83,000 compounds went through this panel and 20% of them were active in at least one assay; those are over-represented in the sample as a whole.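 Negative percent growth values reflect cell death: -40 means 40% of the cells present at the start died, and -100 means all died.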 Unmarked numbers belong to inactive results. The source made the active and inactive calls. Rule for the calls: active = growth percent below 10; inactive = the rest.
# Legend:
# Assay in all cases: NCI-60 one-dose screen, 48 h (100 = growth as untreated, 0 = no growth, -100 = all killed)
# Conditions in all cases: 10 µM
# NCI-H23 lung = tested on: NCI-H23 lung
# NCI-H226 lung = tested on: NCI-H226 lung
# HOP-62 NSCLC = tested on: HOP-62 NSCLC
# NCI-H460 lung = tested on: NCI-H460 lung
# NCI-H522 lung = tested on: NCI-H522 lung
# A549/ATCC NSCLC = tested on: A549/ATCC NSCLC
# 786-0 renal = tested on: 786-0 renal
# COLO 205 colon = tested on: COLO 205 colon
# HOP-92 NSCLC = tested on: HOP-92 NSCLC
SMILES,growth (NCI-H23 lung),growth (NCI-H226 lung),growth (HOP-62 NSCLC) [%],growth (NCI-H460 lung),growth (NCI-H522 lung),growth (A549/ATCC NSCLC),growth (786-0 renal),growth (COLO 205 colon),growth (HOP-92 NSCLC)
COc1cccc2ccc(CC(O)(c3ccccc3)c3ccccc3)nc12,89.6%,71.2%,86.8,90.8%,93.5%,95.5%,96.7%,95.4%,
NC1=NC(c2ccc(Cl)cc2)C2=C(N1)/C(=C/c1ccc(Cl)cc1)CCC2 (centres undefined),61.1%,109%,140,91.3%,19.1%,66.7%,90.4%,92%,
COc1ccc(Cc2cnc(N)nc2N)cc1OC,96.8%,99.1%,,105%,,101%,109%,108%,90.1%
COc1ccccc1-n1c(-c2sc(NC(C)=O)nc2C)n[nH]c1=S,101%,106%,,110%,102%,104%,106%,116%,105%
CC1/C=C/C=C/C=C/C=C/C=C/C=C/C=C/C(O[C@@H]2O[C@H](C)[C@H](O)[C@@H](O)[C@@H]2N)CC(O)C(C(=O)O)C(O)CC(=O)CC(O)CC(O)CC(O)CC(=O)CCCC(=O)CC(=O)OC1C(C)CC(C)C(O)CC(=O)c1ccc(N)cc1 (some centres undefined),-96.5% (active),-93% (active),,-81.8% (active),,-100% (active),-94% (active),-83.2% (active),-88.2% (active)
O=C(CCCCCCC(=O)Nc1ccccc1)NO,3.33% (active),48.9%,,16.3%,,7.25% (active),23.2%,-62.8% (active),-10.4% (active)
CCc1c2c(nc3ccc(OC(=O)N4CCC(N5CCCCC5)CC4)cc13)-c1cc3c(c(=O)n1C2)COC(=O)[C@]3(O)CC,5.19% (active),7.44% (active),,5.87% (active),,39.6%,-47.7% (active),58.1%,72.3%
COc1ccc(CCN2CCC(Nc3nc4ccccc4n3Cc3ccc(F)cc3)CC2)cc1,47.1%,60%,,1.57% (active),,28.7%,-96.5% (active),-65.7% (active),-20.1% (active)
CC(C)Cc1ccc([C@H](C)C(=O)O)cc1,105%,112%,,106%,,102%,106%,113%,79%
O=C(Nc1cc([N+](=O)[O-])c2[nH]c(=O)c3ccccc3c2c1)C(F)(F)F,81.8%,93.4%,,38.4%,77.2%,62%,88.8%,88.5%,112%
Clc1ccc2c(c1)C(N1CCNCC1)=Nc1ccccc1O2,64.4%,83.3%,,68.1%,,65%,56.1%,-65.9% (active),7.39% (active)
COc1ccc2nc3cc(Cl)ccc3c(Nc3cc(CN4CCCC4)c(O)c(CN4CCCC4)c3)c2n1,-29.4% (active),-32.1% (active),,4.16% (active),,9.53% (active),0.406% (active),-48.5% (active),-16.4% (active)
C/C(=C/CCC(C)[C@@H]1CC[C@]2(C)C3=C(CC[C@@]12C)[C@@]1(C)CCC(=O)C(C)(C)[C@@H]1CC3)C(=O)O (some centres undefined),-78.3% (active),-47.3% (active),,-80.7% (active),-69% (active),-56.2% (active),-92% (active),-91% (active),-93.3% (active)
Cc1ccc(C2=NN(c3ccc(S(C)(=O)=O)cc3)C(=O)CC2)cc1,-19.6% (active),77.6%,,12.8%,-28.5% (active),36.6%,38.3%,4.23% (active),60.9%
CNC(=O)c1c(I)c(NC(C)=O)c(I)c(C(=O)O)c1I,97.5%,98.8%,,109%,,105%,127%,118%,92.7%
CC(=O)O[C@@]12CO[C@@H]1C[C@H](O)[C@@]1(C)C(=O)[C@H](O)C3=C(C)[C@@H](OC(=O)[C@H](O)[C@@H](NC(=O)OC(C)(C)C)c4ccccc4)C[C@@](O)([C@@H](OC(=O)c4ccccc4)C12)C3(C)C (some centres undefined),31.8%,61.5%,,12.1%,,38.8%,54%,0.921% (active),56.3%
CCCc1nc(C(C)(C)O)c(C(=O)O)n1Cc1ccc(-c2ccccc2-c2nn[nH]n2)cc1,103%,103%,,105%,,99%,104%,,91.7%

# — PubChem BioAssay (NCI)
